# HTT ATP protect = cytoprotection in Huntington HTT-Q103 PC12 cell model; PC12 HTT-Q103 induced, cytoprotection, ATP luminescence, 40 h; Potency, µM (series often up to 56.4 µM), for the others: cytoprotection (ATP increase), actives largely listed as activators; 230,000 tested, 0.14% active; also: potency is read from the fitted curve at half-maximal effect; % of control where 0% means no effect; nearly all actives have a fitted effect of over 45% in size
#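 Stable PC12 Q103-GFP cells in serum-supplemented, phenol red-free DMEM; induction by tebufenozide at 100 nM final; compound dose series; cell viability quantified luminescently from ATP.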
# HttQ103 aggreg = inhibitors of mutant huntingtin aggregate formation in PC12 cells; Potency, µM (highest dose often 46.1 µM), inactives show at the top dose activity change, negative = inhibition, hits mostly inhibitors; 220,000 tested, 1.1% active; PC12 HttQ103-GFP aggregates, Acumen cytometry, 40 h; AID 1688; also: potency is read from the fitted curve at half-maximal effect; % is scaled to controls: 0 for no effect and ±100 for the full control effect; nearly all actives have a fitted effect of over 60% in size
#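 PC12 cells with ecdysone-inducible HTT exon1 Q103-GFP, induced by 100 nM tebufenozide, given compounds in a concentration series. GFP aggregates (1–25 um, 6 SD above background) counted in lysates by laser-scanning cytometry, 488 nm excitation.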
# VDR inh = inhibitors of human vitamin D receptor | P11473 | VDR-SRC2-3 peptide fluorescence polarization, 2 h | Potency, µM, for the others: max response, negative = inhibition, most hits filed as inhibitors | 400,000 tested, 0.93% active | AID 504847; also: potency is read from the fitted curve at half-maximal effect; % is scaled to controls: 0 for no effect and ±100 for the full control effect
# Target sequence (P11473 whole entry, looked up): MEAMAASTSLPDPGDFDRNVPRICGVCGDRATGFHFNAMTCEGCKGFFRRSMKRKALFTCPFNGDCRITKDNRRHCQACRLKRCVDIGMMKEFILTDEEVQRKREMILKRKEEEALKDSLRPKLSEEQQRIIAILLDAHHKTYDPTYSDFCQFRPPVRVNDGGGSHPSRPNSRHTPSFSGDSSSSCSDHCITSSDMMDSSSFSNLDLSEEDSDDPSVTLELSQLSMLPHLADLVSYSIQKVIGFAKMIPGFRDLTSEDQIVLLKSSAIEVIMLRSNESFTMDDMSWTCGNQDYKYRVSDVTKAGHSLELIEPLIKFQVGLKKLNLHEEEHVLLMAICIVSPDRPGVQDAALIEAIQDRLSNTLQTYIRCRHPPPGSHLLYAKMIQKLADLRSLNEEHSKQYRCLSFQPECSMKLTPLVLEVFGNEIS
#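 After 23 nl compound addition and a short centrifugation, plates sat for 2 hours at ambient temperature; polarization of fluorescence then indicated loss of VDR binding to peptide SRC2-3.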
# FBPA coupling cs = counter-screen for Giardia aldolase inhibitors: coupling enzyme system; activity change, negative = inhibition, % at 58.2 µM, hits read low; 290,000 tested, 0.67% active; coupling enzyme system counterscreen, AmpLite Red fluorescence; in the data active = activity change below about -30%; also: % is scaled to controls: 0 for no effect and ±100 for the full control effect
#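 Fluorescence at 525 nm excitation and 598 nm emission measured inhibition of the coupled detection system without aldolase. Compounds (at 57.5 uM final) were preincubated 10 min at room temperature with coupling enzyme reagent before a 20 min substrate/AmpLite Red step.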
# KDM4E inh = JMJD2E (human) inhibition | JMJD2E catalytic domain, FDH-coupled NADH fluorescence (FDH is formaldehyde dehydrogenase) | Potency, µM (titrated, usually from 57.1 µM), without a hit: at the top dose activity change, negative = inhibition, usual class: inhibitors | 230,000 tested, 1.6% active | AID 2147; active = well fitted inhibition curve with a large enough effect, not every such curve was filed as active; inconclusive = small, poorly fitted or top-dose-only effect, or another doubt; inactive = no such curve, though single readings can be large or run the other way;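 also: potency is read from the fitted curve at half-maximal effect; 0% = wells with enzyme and -100% = buffer wells without enzyme; nearly all actives have a fitted effect of over 50% in size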
# RGS12 GoLoco inh = blocks human Gai1 binding to RGS12 GoLoco peptide, red readout; AID 880; Gai1:RGS12 GoLoco peptide FP, rhodamine, 10 min; 230,000 tested, 0.44% active; P63096; Potency, µM (series often up to 61.6 µM), inactives show at the highest dose activity, negative = inhibition, most hits filed as inhibitors; active = well fitted inhibition curve with a large enough effect, not every such curve was filed as active; inactive = no such curve, though single readings can be large or run the other way; also: potency is read from the fitted curve at half-maximal effect; % is scaled to controls: 0 for no effect and ±100 for the full control effect; nearly all actives have a fitted effect of over 30% in size
# Target sequence (P63096 whole entry, looked up): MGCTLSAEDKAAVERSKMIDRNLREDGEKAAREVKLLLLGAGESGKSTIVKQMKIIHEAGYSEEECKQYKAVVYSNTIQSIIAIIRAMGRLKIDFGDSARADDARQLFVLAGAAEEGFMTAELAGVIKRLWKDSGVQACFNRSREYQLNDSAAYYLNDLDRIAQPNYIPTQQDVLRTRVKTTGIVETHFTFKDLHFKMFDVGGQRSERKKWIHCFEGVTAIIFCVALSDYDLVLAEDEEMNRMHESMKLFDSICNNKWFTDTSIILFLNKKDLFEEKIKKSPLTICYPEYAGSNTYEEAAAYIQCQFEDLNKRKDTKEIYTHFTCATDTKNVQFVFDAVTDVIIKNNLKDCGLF
# * marks the source's active call; other numbers are inactive results; i = inactive; ? = inconclusive; / = no result given; [ ] = another dose, or the depositor's remark. Only some compounds are listed: those with a hit (about 2.3% of all), similar ones and a draw of the others. Unless noted, calls follow the shape of the dose curve; as a rule, active = well fitted curve in the direction sought with a large enough effect; inconclusive = small, poorly fitted or top-dose-only effect, or another doubt; inactive = no such curve, though single readings can be large; an effect the other way counts as inactive or inconclusive.
SMILES,HTT ATP protect,HttQ103 aggreg,VDR inh,FBPA coupling cs,KDM4E inh,RGS12 GoLoco inh
O=C1C2C3C=CC(CNS(=O)(=O)c4ccccc4)(O3)C2C(=O)N1c1ccc(Cl)cc1 (centres undefined),5.7%[10 µM],16.9%,79.4µM*,3.5,7.0%,-18.6%
CCc1cc(C(=O)c2ccc(OC)cc2)c(N)s1,/,0.112µM*,-17.5%,-1.2,4.2%,1.5%
CC(=O)OC[C@@H]1O[C@@H](O/N=C2/C[C@@H](O)[C@@H](O)[C@@H]3[C@@H]4C(=O)N([C@@H](C)c5ccccc5)C(=O)[C@H]4CC[C@@H]23)[C@H](OC(C)=O)[C@H](OC(C)=O)[C@@H]1OC(C)=O,-8.1%[10 µM],/,/,-0.5,/,/
S=c1[nH]nc(-c2n[nH]c3c2CCC3)n1/N=C/C=C/c1ccco1,19.9%[10 µM],11.7%[9.22 µM],-17.9%,0.4,28.2µM*,-1.4%
Cc1cc[n+](CC(=O)c2cccc([N+](=O)[O-])c2)c2ccccc12,/,/,16.4%,-1.1,/,/
CCCOc1ccc(NC(=O)CC2C(=O)N(c3ccc(OC)cc3)C(=O)N2CCc2ccncc2)cc1 (centres undefined),/,/,5.9%,/,/,/
CO/N=C(/C(=O)N[C@@H]1C(=O)N2C(C(=O)O)=C(CSc3cnns3)CS[C@H]12)c1csc(N)n1,-3.5%,-9.0%,35.5µM*,/,/,/
O=C(O)[C@H]([C@H]1NCCS1)N1Cc2ccccc2C1,3.4%[10 µM],/,/,/,/,/
CCn1c(=O)n(-c2ccc(C)c(F)c2)c(=O)c2sc3ccccc3c21,/,/,-7.3%,/,/,/
COC(=O)[C@@]1(Cc2ccccc2)[C@H]2c3cc(C(=O)N4CCCC4)n(Cc4ccc(C(F)(F)F)nc4)c3C[C@H]2CN1C(=O)c1ccccc1,-30.6%,/,/,2.0,-2.4%,1.8%
CCCCn1c(CN2CCN(c3cccc(Cl)c3)CC2)nc2c1c(=O)n(C)c(=O)n2C,-4.6%[0.074 µM],-13.5%,-13.3%,-0.2,?,1.9%
CCOc1ccc(S(=O)(=O)NCCC(=O)NCC(c2ccco2)N2CCCCC2)cc1 (centres undefined),/,/,6.7%,/,/,/
COc1cc(N)c(Cc2nccc3cc(OC)c(OC)cc23)cc1OC,16.3%[10 µM],5.3%[9.22 µM],-3.0%,-30.6*,-28.7%,14.0%
N#Cc1cccc(-c2nccc(-n3ccnc3)n2)c1,?,/,50.1µM*,-0.5,/,-3.2%
CC(C)(O)c1cc2ccc(C#Cc3ccsc3)cc2c(=O)o1,/,/,-19.7%,/,/,/
Cc1ccc(S(=O)(=O)N2CCCCC2)cc1C(=O)NCCN1CCOCC1,/,/,-4.0%,/,/,/
Cc1nc2c(-c3ccccc3)c[nH]n2c(=O)c1Cc1ccccc1,-149.5%,7.08µM*,12.2%,-2.9,?,3.6%
C=CC[C@H](CC(=O)N[C@H](CO)Cc1ccccc1)C(=O)N[C@H](COC(=O)[C@H](CC=C)CC(=O)OC(C)(C)C)Cc1c[nH]c2ccccc12,/,/,3.0%,/,/,/
CCN1C(=O)/C(=C\C=C2/C=CC=CN2CC)SC1=S,/,30.0%,?,-31.0*,?,337.7%
Cc1ccc(-c2nnc(Nc3ccc(Br)cc3)c3ccccc23)cc1S(=O)(=O)N1CCN(C)CC1,/,/,-7.8%,/,/,/
CN(/N=C/c1cc(Cl)cc(Cl)c1O)C(=S)NC(C)(C)C,-2.8%[10 µM],3.9%[9.22 µM],-24.7%,2.0,31.6µM*,8.6%
CCOc1ccc(CCNC(=O)C2CCN(C(=O)c3cc4sccc4n3CC)CC2)cc1OCC,/,/,-2.8%,/,/,/
CCCCN(Cc1cc2cc(C)ccc2[nH]c1=O)C(=O)c1ccccn1,-17.3%[10 µM],-11.9%[9.22 µM],-2.8%,-4.5,?,-2.7%
CC(C)CC(=O)Nc1nc(=S)ss1,-0.7%,11.8%,?,4.5,-11.7%,-5.8%
Cc1cc(C)cc(N(CC(=O)NC2CCCC2)C(=O)CCC(=O)Nc2cc(C)ccn2)c1,/,/,18.7%,1.1,/,/
SMILES,HTT ATP protect,HttQ103 aggreg,VDR inh,FBPA coupling cs,KDM4E inh,RGS12 GoLoco inh
O=[N+]([O-])C1=CC=C2C(=NC3(CCCCC3)N2O)C1=NCCc1ccccc1,-21.0%,-2.3%,-12.6%,-64.5*,-5.4%,2.1%
O=C1NN(c2ccc(Cl)c(Cl)c2)C(=O)/C1=C/c1cccc(OC(=O)c2cccs2)c1,5.6%,-3.4%,/,7.7,3.6%,16.6%
CN(C)S(=O)(=O)c1cccc(N=C2NN=C(c3ccccc3)CS2)c1,10.4%[10 µM],?,?,-0.4,-1.7%,-11.9%
NS(=O)(=O)c1ccc(N/N=C/c2ccc(O)c(O)c2O)c([N+](=O)[O-])c1,0.6%[10 µM],-20.5%[9.22 µM],?,-46.3*,2.82µM*,-10.7%
O=C(NCc1ccccc1Cl)c1ccc2c(c1)N(Cc1ccccc1)CCS2,/,/,-14.6%,/,/,/
Cc1cc(-n2c(C)cc(C(=O)CSc3ncnc4ccccc34)c2C)no1,-43.1%,1.78µM*,1.5%,-11.1,-8.4%,1.7%
O=C(c1ccc(-c2ccc([N+](=O)[O-])cc2)o1)N1CCCCC1,-16.9%[10 µM],-0.6%,?,0.1,-14.9%,-8.9%
CCCCCc1ccc(S(=O)(=O)NCCc2ccncc2)cc1,-8.5%,11.2µM*,-1.9%,1.4,-5.5%,-8.8%
Cc1ccc(-c2onc(C)c2C)cc1S(=O)(=O)NCc1ccc(N(C)C)cc1,/,/,11.8%,/,/,/
CC1(C)C(=O)C=C[C@]2(C)C1CC(=O)[C@]1(C)C2CC[C@@]2(C)C(c3ccoc3)OC(=O)C3O[C@@]321 (some centres undefined),-149.5%,/,20µM*,-0.1,-2.2%,-3.0%
Nc1c(S(=O)(=O)O)cc(Nc2ccc(Cl)cc2)c2c1C(=O)c1ccccc1C2=O,/,/,31.6µM*,-3.5,/,/
N=c1n(CCN2CCOCC2)c2ccccc2n1CC(=O)c1ccc(Cl)c(Cl)c1,-10.5%,3.8%,5.5%,-30.9*,7.2%,107.3%
CCOC(=O)C(CS)NCCN[C@@H](CS)C(=O)OCC (some centres undefined),2.0%,16.7%,28.2µM*,/,/,/
CC(=O)c1nnn(-c2cccc([N+](=O)[O-])c2)c1C,-15.1%,8.5%,8.7%,-38.5*,-0.1%,2.2%
O=c1c2ccc(Cl)cc2nc(-c2ccc([N+](=O)[O-])cc2)n1O,-65.5%,6.31µM*,6.2%,-8.1,?,6.1%
COc1ccc(/C=C/C(=O)c2ccc3c(c2)OCO3)cc1OC,/,/,-14.1%,/,/,/
Nc1c(Cl)ncnc1N/N=C/c1ccc2ccccc2n1,19.6%[0.074 µM],?,-5.8%,-8.6,?,0.1%
COc1ccc(/C=C/C(=O)CC(O)(c2ccccc2)C(F)(F)F)cc1 (centres undefined),-1.0%[10 µM],12.7%,35.5µM*,-2.9,-7.4%,7.9%
Cc1ccc(C2NC(=O)c3c(sc4c3CCN(C)C4)N2)s1 (centres undefined),-16.5%,-11.2%,?,0.2,?,71.6%
COc1cc(C(=O)Oc2ccccc2/C=N/NC(=O)c2ccc(C)c(Cl)c2)cc(OC)c1OC,-81.3%[10 µM],2.82µM*,-12.7%,-0.2,-7.6%,3.0%
Cc1cc(-n2c(C)cc(C(=O)COc3ccc4ccc(=O)oc4c3)c2C)no1,-20.1%,1.7%,-20.5%,-19.4,?,20.1%
CN(C)C=Nc1c(Br)cc(Br)c2nonc12,-11.8%,?,?,-42.6*,7.9%,-92.9%
COC(=O)c1c(NC(=O)CN2C(=O)NC3(CCc4ccccc4C3)C2=O)sc2c1CCCCC2 (centres undefined),/,6.2%,-1.7%,0.8,-4.2%,13.4%

# Screens from PubChem.
